Screening data deposited in PubChem BioAssay by National Center for Advancing Translational Sciences (NCATS).
TDP1 cell noCPT = qHTS for Inhibitors of human tyrosyl-DNA phosphodiesterase 1 (TDP1): qHTS in cells in absence of CPT; actives 15% (n = 420,000); Potency, µM (top dose mostly 46.2 µM), inactives show top-dose activity change, negative = growth inhibition, most hits filed as inhibitors; AID 686978, 2013; DT40 Tdp1-/- hTDP1 cells, no CPT, ATP luminescence, 48 h; note: potency is the fitted concentration of half-maximal effect; nearly all actives have a fitted effect of over 55% in size
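Camptothecin absent (DMSO only). Human TDP1-complemented DT40 knockout cells, 400 cells/well, 37 °C for minimum 48 hr; ATP measured via CellTiter-Glo, 30 min dark incubation, luminescence.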
TDP1 block = qHTS Assay for Inhibitors of Tyrosyl-DNA Phosphodiesterase (TDP1). Potency, µM (titrated, usually from 130 µM), without a hit: at the highest dose activity change, negative = inhibition, usual class: inhibitors. AID 485290, 2010. recombinant TDP1, AlphaScreen DNA substrate cleavage. actives 0.28% (n = 350,000). Tyrosyl-DNA phosphodiesterase 1 (Homo sapiens), Q9NUW8; note: potency is the fitted concentration of half-maximal effect; nearly all actives have a fitted effect of over 40% in size
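Enzyme-compound mixtures sat 15 min at room temperature, followed by a 5 min reaction with 15 nM final substrate and 10 min with AlphaScreen beads. Recombinant human Tdp1 was used at 1 nM final.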
TDP1 cell CPT = qHTS for Inhibitors of human tyrosyl-DNA phosphodiesterase 1 (TDP1): qHTS in cells in presence of CPT; chicken DT40 Tdp1-/-;hTDP1 cells + 20 nM CPT, ATP luminescence, 48 h; Potency, µM (series often up to 46.2 µM), without a hit: top-dose activity change, negative = growth inhibition, usual class: inhibitors; actives 12% (n = 420,000); AID 686979, 2013; note: potency is the fitted concentration of half-maximal effect; nearly all actives have a fitted effect of over 55% in size
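Chicken DT40 Tdp1-/- cells complemented with human TDP1, 400 cells/well, exposed to compounds plus 20 nM camptothecin for at least 48 h at 37 C; viability read as ATP content by CellTiter-Glo luminescence.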
IL-1B inflam inh = qHTS for Inhibitors of Inflammasome Signaling: IL-1-beta AlphaLISA Primary Screen | actives 4.7% (n = 360,000) | THP-1 LPS/ATP IL-1B secretion, AlphaLISA, 16 h; active compounds read low | AID 743279, 2014 | activity change, % at 57.5 µM; in the data active = activity change below about -50%; inconclusive = mostly about -30% to -49%
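THP-1 cells pretreated 1 hr with compounds (up to 57.5 uM final), then stimulated with LPS (250 ng/mL final) plus ATP (1.25 mM final); secreted IL-1B measured by AlphaLISA after 16 hr, decreased signal indicating inhibition.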
Six1-Eya2 blk = qHTS Assay for Inhibitors of the Six1/Eya2 Interaction; Homeobox protein SIX1 (Homo sapiens) + Protein phosphatase EYA2 (Homo sapiens), …; AlphaScreen GST-Six1/His-Eya2 binding, biochemical; active compounds read low; activity change, % (concentration not given with the values); actives 0.56% (n = 360,000); AID 651725, 2012; in the data active = activity change below about -65%; inconclusive = mostly about -30% to -63%
Target sequence (O00167 whole entry, looked up): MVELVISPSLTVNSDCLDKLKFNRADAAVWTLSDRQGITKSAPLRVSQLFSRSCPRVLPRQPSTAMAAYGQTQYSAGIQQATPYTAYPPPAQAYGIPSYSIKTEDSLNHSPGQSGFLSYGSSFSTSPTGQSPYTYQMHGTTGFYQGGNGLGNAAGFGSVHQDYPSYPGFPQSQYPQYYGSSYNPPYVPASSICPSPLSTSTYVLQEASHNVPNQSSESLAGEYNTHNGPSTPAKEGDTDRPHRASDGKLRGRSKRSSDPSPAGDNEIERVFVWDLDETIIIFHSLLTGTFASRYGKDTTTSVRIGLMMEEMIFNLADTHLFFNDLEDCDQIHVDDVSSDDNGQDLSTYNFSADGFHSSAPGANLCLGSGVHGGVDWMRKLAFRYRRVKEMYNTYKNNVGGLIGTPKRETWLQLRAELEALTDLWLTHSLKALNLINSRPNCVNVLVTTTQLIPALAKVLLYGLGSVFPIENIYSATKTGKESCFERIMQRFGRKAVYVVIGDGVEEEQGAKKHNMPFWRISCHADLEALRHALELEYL
Target sequence (Q15475 whole entry, looked up): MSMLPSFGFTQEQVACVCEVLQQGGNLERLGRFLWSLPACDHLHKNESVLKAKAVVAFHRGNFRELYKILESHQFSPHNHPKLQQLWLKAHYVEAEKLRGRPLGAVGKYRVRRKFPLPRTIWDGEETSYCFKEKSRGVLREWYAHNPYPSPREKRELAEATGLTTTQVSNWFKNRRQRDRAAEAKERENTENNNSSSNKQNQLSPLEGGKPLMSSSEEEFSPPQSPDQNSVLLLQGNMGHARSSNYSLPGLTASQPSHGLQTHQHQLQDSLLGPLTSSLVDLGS
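AlphaScreen luminescence read after one hour at 37 °C in darkness. Pin-transferred compounds met GST-Six1 and His-Eya2 protein (5X stock 250 nM/500 nM) plus glutathione donor and Ni-chelate acceptor beads (5X, 50 ug/mL).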
CtBP-E1A inh = qHTS Assay for Inhibitors of the CtBP/E1A Interaction; CtBP / adenovirus E1A interaction (AlphaScreen); AlphaScreen GST-E1A/His-CtBP binding, 1536-well; active compounds read low; activity change, % (test concentration not listed); actives 0.49% (n = 340,000); AID 651724, 2012; in the data active = activity change below about -65%; inconclusive = mostly about -30% to -63%
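In 5 uL wells, 23 nL compound meets equimolar GST-E1A and His-CtBP (5X stock 125 nM each) for 2 h, 37 °C. Beads (5X, 50 ug/mL) then 1 h, 37 °C, dark.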
Numbers without * were called inactive; i = inactive; ? = inconclusive; / = no result given. In the library only some 18% were active in any assay of this set; here they are far more common. Unless noted, calls come from the whole dose curve; as a rule, active = well fitted curve in the direction sought with a large enough effect; inconclusive = small, poorly fitted or top-dose-only effect, or another doubt; inactive = no such curve, though single readings can be large; an effect the other way counts as inactive or inconclusive. % is set by controls: 0 for no effect and ±100 for the full control effect.

SMILES	TDP1 cell noCPT	TDP1 block	TDP1 cell CPT	IL-1B inflam inh	Six1-Eya2 blk	CtBP-E1A inh
COc1cccc(CNC(=O)CCCn2nc(C)c3c(C)n(-c4ccc(C)cc4)nc3c2=O)c1OC	?	-0.5%	10.3µM*	-15.2	2.5	2.6
Cc1cccc(N=N/C(=C\O)C(=O)c2cccs2)c1	?	14.7%	?	-67.3*	-19.6	-13.9
CCOc1cc(/C=C2\N=C(SC(C)C(N)=O)N(c3ccc(OC(F)F)cc3)C2=O)ccc1O (configuration not stated)	10.3µM*	3.8%	?	-11.9	-5.3	-10.8
CC1(C)NC(=O)N(CC(O)COc2ccccc2[N+](=O)[O-])C1=O (configuration not stated)	-2.7%	5.3%	-5.4%	11.2	-9.1	5.7
COc1cc(OC)c(NC(=O)CC(c2cccs2)N2Cc3ccccc3C2=O)cc1Cl (configuration not stated)	18.4µM*	5.6%	23.1µM*	/	/	/
CCOc1ncccc1C(=O)OC(C)C(=O)Nc1ccc(CC)cc1 (configuration not stated)	-24.9%	-3.0%	-10.6%	0.5	0.9	4.4
COc1ccc(Cn2c(CO)cnc2SCc2cccc(C)c2)cc1	25.9µM*	8.9%	?	/	/	/
C=C1CCC(C2CC(=O)OC2=O)C(=O)CCC2C1CC2(C)C (configuration not stated)	-3.8%	3.6%	8.8%	/	/	/
Cc1cc(C(=O)N/N=C/c2ccc(OCc3ccccc3)cc2)c(C)o1	16.4µM*	1.2%	?	-22.1	-1.5	/
COc1ccc(N(CC(=O)Nc2ccc(C)cc2)S(=O)(=O)c2c(C)noc2C)cc1	?	0.5%	?	-7.5	-3.2	/
COC(=O)c1cccc(C23CC4(C2)[C@H](CN(C)[C@@H]4c2ccccc2)C3c2ccccc2)c1 (some centres not stated)	23.1µM*	8.7%	20.6µM*	0.0	-20.1	-21.3
O=[N+]([O-])c1ccc2c3n([n+]([O-])c2c1)CCN=C3c1ccc(Cl)cc1	14.6µM*	10.5%	9.2µM*	-13.7	-11.9	/
C[C@@]12C(=O)Nc3ccc(Br)cc3C(=O)N1[C@H]1c3cc(Br)ccc3OC[C@@H]1[C@@H]2c1ccccc1	14.6µM*	0.3%	18.4µM*	-20.2	-13.0	-17.8
CC(C)NC(=S)N/N=C/c1ccc2c(c1)OCCO2	-12.6%	2.7%	-14.6%	-10.0	19.6	18.1
O=C1CSC(=S)N1N=Cc1ccc(Cl)cc1Cl	20.6µM*	/	?	9.8	?	?
Cc1ccc(S(=O)(=O)N(C)c2ccc(C(=O)NCC(c3ccco3)N3CCCC3)cc2)cc1 (configuration not stated)	16.4µM*	/	?	-16.8	2.7	-9.1
CCOC(=O)c1c(C)n(-c2ccc(C)cc2)c2c(C(C(C)=O)C(=O)O)c(Br)c(O)c(O)c12 (configuration not stated)	23.1µM*	8.8%	23.1µM*	-8.0	-6.8	-0.3
Cc1sc2nc(SCC(=O)N3CCCC3)[nH]c(=O)c2c1C	?	8.7%	25.9µM*	1.1	-7.9	-1.9
COc1cccc(-c2ccc3ncnc(NCc4cccs4)c3c2)c1	?	1.2%	?	/	/	/
CN1CCN(c2nc(N3CCN(c4ccccc4)CC3)ncc2F)CC1	?	5.4%	?	-71.0*	-11.8	3.0
O=C(O)/C=C/C(=O)NCCNc1ncc(C(F)(F)F)cc1Cl	17.2%	-2.7%	10.7%	1.9	10.2	-4.1
Cc1cc(C)n(-c2ccc(C(=O)NCC(=O)Nc3cc(Cl)ccc3Cl)cc2)n1	?	0.1%	-18.0%	-3.3	-3.0	/
CCN(CC)CCNC(=O)c1cc2c(-c3cccc(OC)c3)nn(C)c2s1	?	0.0%	?	-79.5*	-19.9	-18.4
O=C(Cn1c(C(=O)OCCO)cc2ccccc21)c1ccccc1	?	/	8.2µM*	20.8	3.7	-1.1
Cc1cc(C(=O)CSc2nn3c(=O)c(C(C)(C)C)nnc3s2)c(C)n1-c1ccc(F)cc1	?	11.8%	16.4µM*	8.0	-14.6	-2.7
SMILES	TDP1 cell noCPT	TDP1 block	TDP1 cell CPT	IL-1B inflam inh	Six1-Eya2 blk	CtBP-E1A inh
c1ccc2c(CCc3c[nH]c4ccccc34)ccnc2c1	15.8µM*	/	12.6µM*	/	/	/
c1cncc(CSc2ccc(-c3cccnc3)nn2)c1	2.7%	2.6%	1.8%	?	0.8	0.0
CCOC(=O)Cc1ccc(NC(=O)N(C(C)C)C2CCN(C(C)=O)CC2)cc1	-1.9%	2.9%	1.4%	/	/	/
CN(CC(=O)Nc1cccc(S(=O)(=O)NC2=NCCCCC2)c1)Cc1ccc(C(C)(C)C)cc1	20.6µM*	4.9%	29.1µM*	?	-0.9	-10.5
CC(C)Cn1c(N)c(C(=O)CSc2nc3ccccc3c(=O)n2CCCN2CCOCC2)c(=O)n(C)c1=O	/	0.0%	/	/	/	/
COc1cc(/C=C/c2nc(-c3ccccc3O)n[nH]2)cc(OC)c1OC	14.6µM*	4.6%	20.6µM*	-120.6*	-25.8	?
COCCCn1c(=S)[nH]c(C)c(C)c1=O	1.2%	5.1%	13.1%	37.6	-3.4	-1.7
COc1ccc(CNC(=O)c2cnn(-c3ccc(OC)cc3)c2C2CCN(C(=O)OC(C)(C)C)CC2)cc1	?	1.1%	?	/	/	/
C=CCN1C(=O)CN=C1Nc1ccc(F)cc1	6.6%	5.6%	-1.3%	13.4	0.8	-6.7
Cc1nn(Cc2c(Cl)cccc2Cl)c(Cl)c1/C=C/C(=O)OCC(=O)NCC(F)(F)F	?	-4.0%	?	18.8	-1.1	4.3
Cc1cc(C)nc(N2CCC(C(=O)NCCc3ccc(F)cc3)CC2)n1	9.2µM*	2.9%	16.4µM*	41.6	10.1	10.1
COc1ccc(C(=O)Nc2cccc(NC(C)=O)c2)cc1	-13.2%	/	-3.3%	58.1	0.1	0.5
CC(C)(C)[C@H]1COC(=O)[C@@H](Cc2ccc(F)cc2)C/C=C\C[C@@H](CC(=O)N[C@H](CO)Cc2ccccc2)C(=O)N1	?	0.1%	?	-10.6	-4.3	/
